Usually AC50 stands for the concentration giving half of the maximal activity seen.

From PubChem BioAssay (EPA / NIEHS) come the findings set out here.

Active and inactive are the calls of the source. How the source made its calls: active means hit-call score of the fitted dose curve at least 0.9, where 1 is the maximum; inactive means score below 0.9.

Read-out in experiment [1]: C-C motif chemokine 2 (Homo sapiens) (UniProt P13500)
Nature of the experiment: BSK_KF3CT_MCP1: BioMAP Diversity Plus: KF3CT Assay for Monocyte Chemoattractant Protein 1 (MCP1/CCL2) Biomarker Activity (AID 2283073). The settings on record: primary human keratinocytes with fibroblasts; actives raise or lower the signal. In outline: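 Biomarker MCP-1 is measured by ELISA in primary human keratinocytes co-cultured with foreskin fibroblasts, 24 h after chemical treatment; DMSO serves as the negative control and activity baseline.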

Read-out in experiment [2]: Matrix Metallopeptidase 9 (MMP9), MMP9 (gene 4318)
Nature of the experiment: BSK_KF3CT_MMP9: BioMAP Diversity Plus: KF3CT Assay for Matrix Metallopeptidase 9 (MMP9) Biomarker Activity (AID 2283074). The settings on record: primary human keratinocytes with fibroblasts; actives raise or lower the signal. The procedure, abridged: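 Human keratinocyte and foreskin fibroblast co-culture exposed to chemicals for 24 h; MMP9 biomarker measured by ELISA, bidirectional fitting relative to DMSO; cytotoxicity tracked by SRB total protein staining in parallel cultures.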

Read-out in experiment [3]: urokinase plasminogen activator (uPA), PLAU (gene 5328)
Nature of the experiment: BSK_KF3CT_uPA: BioMAP Diversity Plus: KF3CT Assay for urokinase plasminogen activator (uPA) Biomarker Activity (AID 2283075). The note with it: primary human keratinocytes with fibroblasts; actives raise or lower the signal. The procedure, abridged:
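Primary human keratinocyte/foreskin fibroblast co-culture exposed to chemical; uPA measured by ELISA at 24 h. Bidirectional fit versus DMSO, with parallel SRB total-protein staining for cytotoxicity.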

Read-out in experiment [4]: CD40, CD40 (gene 958)
As to the kind of experiment: BSK_LPS_CD40: BioMAP Diversity Plus: LPS Assay for CD40 Biomarker Activity (AID 2283076). The settings on record: primary human HUVEC with PBMC; actives raise or lower the signal. In outline:
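Using a multiplexed primary human co-culture (umbilical vein endothelium plus PBMC), CD40 was read by ELISA 24 h after dosing, with cytotoxicity tracked by sulforhodamine B staining of parallel cultures and activity fitted bidirectionally versus DMSO.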

Read-out in experiment [5]: E-selectin (Homo sapiens) (UniProt P16581)
Nature of the experiment: BSK_LPS_Eselectin: BioMAP Diversity Plus: LPS Assay for Eselectin Biomarker Activity (AID 2283077). The note with it: primary human HUVEC with PBMC; actives raise or lower the signal. The procedure, abridged:
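Dose chemical onto LPS-driven HUVEC/PBMC co-culture; after 24 h, run ELISA for E-selectin; fit up- and down-going responses relative to DMSO control.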

Read-out in experiment [6]: Interleukin-8 (IL8), CXCL8 (gene 3576)
Nature of the experiment: BSK_LPS_IL8: BioMAP Diversity Plus: LPS Assay for Interleukin-8 (IL8) Biomarker Activity (AID 2283078). The note with it: primary human HUVEC with PBMC; actives raise or lower the signal. In outline:
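In this LPS system, chemical-treated human umbilical vein endothelium/PBMC co-cultures were harvested at 24 h for IL-8 ELISA.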

Experiment [7] can be described thus: BSK_LPS_SRB: Viability Assessment in the BioMAP Diversity Plus: LPS Assay (AID 2283079).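 Further: total protein by sulforhodamine B absorbance as a cytotoxicity measure; measured one day after compound addition; fitted in both directions against DMSO so loss or gain of signal counts.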 The note with it: primary human HUVEC with PBMC. In outline: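 Cytotoxicity endpoint in human endothelial–PBMC co-culture: 24 h exposure, then SRB (0.1%) staining, 560 nm read.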
Read-out in experiment [8]: Interleukin-1 alpha (IL1a), IL1A (gene 3552)
Nature of the experiment: BSK_LPS_IL1a: BioMAP Diversity Plus: LPS Assay for Interleukin-1 alpha (IL1a) Biomarker Activity (AID 2283080). The note with it: primary human HUVEC with PBMC; actives raise or lower the signal. The procedure, abridged:
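Primary human HUVEC and PBMC co-culture stimulated with LPS is dosed and harvested at 24 h. Both increases and decreases in ELISA-measured IL-1a are scored relative to DMSO.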

Read-out in experiment [9]: Monocyte Chemoattractant Protein-1 (MCP1), CCL2 (gene 6347)
Nature of the experiment: BSK_LPS_MCP1: BioMAP Diversity Plus: LPS Assay for Monocyte Chemoattractant Protein-1 (MCP1) Biomarker Activity (AID 2283081).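 On AC50: secreted MCP-1 protein quantified by ELISA in culture supernatant.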 The note with it: primary human HUVEC with PBMC; actives raise or lower the signal. The procedure, abridged:
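Values derive from bidirectional fitting against DMSO of ELISA-measured MCP-1 in a human primary endothelial and mononuclear cell co-culture, 24 h after chemical addition under LPS activation.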

The nature of experiment [10]: BSK_LPS_PGE2: BioMAP Diversity Plus: LPS Assay for Prostaglandin E2 (PGE2) Biomarker Activity (AID 2283082). The note with it: primary human HUVEC with PBMC; actives raise or lower the signal. In outline:
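HUVEC plus human PBMC co-culture stimulated with LPS; secreted PGE2 quantified by ELISA 24 h after chemical dosing. Activity fitted bidirectionally against DMSO baseline; parallel SRB staining (0.1% SRB after 10% TCA fixation, 560 nm) flags overt cytotoxicity.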

Read-out in experiment [11]: Macrophage colony-stimulating factor (MCSF), CSF1 (gene 1435)
As to the kind of experiment: BSK_LPS_MCSF: BioMAP Diversity Plus: LPS Assay for Macrophage colony-stimulating factor (MCSF) Biomarker Activity (AID 2283083). The note with it: primary human HUVEC with PBMC; actives raise or lower the signal. The procedure, abridged: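 Bidirectional fit versus DMSO of ELISA-measured M-CSF in co-cultured human umbilical vein endothelial cells and PBMC, sampled 24 h after dosing.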

Read-out in experiment [12]: Tissue Factor, F3 (gene 2152)
As to the kind of experiment: BSK_LPS_TissueFactor: BioMAP Diversity Plus: LPS Assay for Tissue Factor Biomarker Activity (AID 2283084). The settings on record: primary human HUVEC with PBMC; actives raise or lower the signal. The procedure, abridged:
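Read-out: CD142 ELISA, 24 h. System: LPS-driven human endothelial/PBMC co-culture. Analysis: up- or down-signal fitted against DMSO.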

Read-out in experiment [13]: Tumor necrosis factor (Homo sapiens) (UniProt P01375)
Nature of the experiment: BSK_LPS_TNFa: BioMAP Diversity Plus: LPS Assay for Tumour Necrosis Factor alpha (TNFa) Biomarker Activity (AID 2283085). The note with it: primary human HUVEC with PBMC; actives raise or lower the signal. In outline: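 Human umbilical vein endothelial cells co-cultured with PBMC and stimulated with LPS. TNFa was measured by ELISA 24 h after chemical dosing, fitted bidirectionally relative to DMSO.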

Read-out in experiment [14]: Vascular cell adhesion molecule 1 (VCAM1), VCAM1 (gene 7412)
Nature of the experiment: BSK_LPS_VCAM1: BioMAP Diversity Plus: LPS Assay for Vascular cell adhesion molecule 1 (VCAM1) Biomarker Activity (AID 2283086). The settings on record: primary human HUVEC with PBMC; actives raise or lower the signal. The procedure, abridged: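 Human umbilical vein endothelial cells co-cultured with PBMC and stimulated with LPS; VCAM-1 measured by ELISA 24 h after dosing. Bidirectional curve fitting against DMSO baseline; cytotoxicity tracked in parallel by SRB total-protein staining.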

Read-out in the next experiment: CD38, CD38 (gene 952)
Nature of the experiment: BSK_SAg_CD38: BioMAP Diversity Plus: SAg Assay for CD38 Biomarker Activity (AID 2283087). The settings on record: primary human HUVEC with PBMC; actives raise or lower the signal. In outline: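 Human HUVEC plus PBMC co-culture stimulated with superantigen; CD38 measured by ELISA 24 h after chemical dosing. Fluorescence read-out, bidirectional fit against DMSO; cytotoxicity tracked in parallel by SRB and Alamar Blue.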

Read-out in experiment [15]: CD40, CD40 (gene 958)
Nature of the experiment: BSK_SAg_CD40: BioMAP Diversity Plus: SAg Assay for CD40 Biomarker Activity (AID 2283088). The settings on record: primary human HUVEC with PBMC; actives raise or lower the signal. In outline: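 Endpoint derived by fitting increases or decreases versus DMSO controls. CD40 is detected by fluorescence ELISA in a human vascular co-culture of endothelium and PBMC at 24 h.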

Read-out in the next experiment: CD69, CD69 (gene 969)
As to the kind of experiment: BSK_SAg_CD69: BioMAP Diversity Plus: SAg Assay for CD69 Biomarker Activity (AID 2283089).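 On AC50: cell surface CD69 protein quantified by ELISA with fluorescence detection.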 The note with it: primary human HUVEC with PBMC; actives raise or lower the signal. In outline: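 Values derive from bidirectional fitting relative to DMSO vehicle. Cells: umbilical vein endothelium plus peripheral blood mononuclear cells, treated 24 h before fluorescent ELISA for CD69.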

Read-out in experiment [16]: Monocyte Chemoattractant Protein-1 (MCP1), CCL2 (gene 6347)
As to the kind of experiment: BSK_SAg_MCP1: BioMAP Diversity Plus: SAg Assay for Monocyte Chemoattractant Protein-1 (MCP1) Biomarker Activity (AID 2283090). The settings on record: primary human HUVEC with PBMC; actives raise or lower the signal. In outline: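 MCP-1 levels in the endothelial–PBMC SAg co-culture were quantified by ELISA at 24 h post-dosing; both increases and decreases versus DMSO scored. Cytotoxicity monitored by SRB total protein in parallel cultures.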

Read-out in experiment [17]: E-selectin (Homo sapiens) (UniProt P16581)
Nature of the experiment: BSK_SAg_Eselectin: BioMAP Diversity Plus: SAg Assay for Eselectin Biomarker Activity (AID 2283091). The settings on record: primary human HUVEC with PBMC; actives raise or lower the signal. In outline: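 Endpoint values derive from bidirectional fitting relative to DMSO, using ELISA-measured E-selectin in a human vascular co-culture (umbilical vein endothelium plus PBMC) sampled 24 h after dosing.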

Read-out in experiment [18]: Monokine induced gamma interferon (MIG), CXCL9 (gene 4283)
As to the kind of experiment: BSK_SAg_MIG: BioMAP Diversity Plus: SAg Assay for Monokine induced gamma interferon (MIG) Biomarker Activity (AID 2283092). The settings on record: primary human HUVEC with PBMC; actives raise or lower the signal. In outline:
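Values reflect bidirectional fitting of ELISA-measured MIG against DMSO vehicle, taken 24 h after dosing of a co-culture of human umbilical vein endothelial cells and peripheral blood mononuclear cells.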

Sequence of Tumor necrosis factor (Homo sapiens) (P01375 whole entry, looked up): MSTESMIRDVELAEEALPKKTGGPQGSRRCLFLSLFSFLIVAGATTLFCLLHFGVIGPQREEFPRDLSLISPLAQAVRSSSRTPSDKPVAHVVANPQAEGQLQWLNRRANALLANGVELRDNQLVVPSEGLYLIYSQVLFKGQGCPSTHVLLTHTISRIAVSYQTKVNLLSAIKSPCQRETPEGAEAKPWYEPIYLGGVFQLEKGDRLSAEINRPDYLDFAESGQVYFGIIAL
Sequence of E-selectin (Homo sapiens) (P16581 whole entry, looked up): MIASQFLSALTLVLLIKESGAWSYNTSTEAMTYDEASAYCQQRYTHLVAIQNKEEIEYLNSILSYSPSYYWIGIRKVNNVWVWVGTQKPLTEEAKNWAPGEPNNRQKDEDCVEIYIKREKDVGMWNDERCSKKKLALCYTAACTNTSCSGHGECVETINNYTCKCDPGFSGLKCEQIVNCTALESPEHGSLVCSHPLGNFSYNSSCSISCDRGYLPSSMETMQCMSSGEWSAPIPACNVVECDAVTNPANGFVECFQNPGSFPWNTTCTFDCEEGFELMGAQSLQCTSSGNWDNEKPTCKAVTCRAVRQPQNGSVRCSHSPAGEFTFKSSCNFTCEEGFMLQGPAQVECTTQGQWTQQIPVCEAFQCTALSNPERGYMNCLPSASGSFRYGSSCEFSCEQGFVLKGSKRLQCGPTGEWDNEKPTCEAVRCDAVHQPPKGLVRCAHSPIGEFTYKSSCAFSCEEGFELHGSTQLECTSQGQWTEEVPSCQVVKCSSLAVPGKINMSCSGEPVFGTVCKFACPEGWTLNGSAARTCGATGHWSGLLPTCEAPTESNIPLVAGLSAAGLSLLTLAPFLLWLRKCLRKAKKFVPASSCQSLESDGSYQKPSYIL

As for `Cc1cccc2ccccc12`, the outcome in experiment [1] was “inactive”; in experiment [2], “inactive”; in experiment [3], “inactive”; in the experiment with CD40, CD40 (gene 958) [4], “inactive”; in experiment [5], “inactive”; in experiment [6], “inactive”. The result in experiment [7], in [8], in [9], in experiment [10], in experiment [11] and in experiment [12] was inactive. Besides, the outcome was “inactive” in experiment [13]; “inactive” in experiment [14]; “inactive” in the experiment with CD38, CD38 (gene 952); “inactive” with CD40, CD40 (gene 958) [15]; “inactive” with CD69, CD69 (gene 969); “inactive” in experiment [16]. Also, the result in [17] was inactive.

For `Cc1c2ccccc2c(C)c2c1ccc1ccccc12`, the outcome in [1], in [2], in experiment [3], in experiment [5], in experiment [6] and in [10] was inactive. In addition, the result in [12], in experiment [13], in experiment [16] and in experiment [18] was inactive. In addition, the half-maximal activity concentration (AC50) with CD40, CD40 (gene 958) [4] was 15.3 µM (active); in experiment [7], 24.8 µM (active); in experiment [8] it was 26.8 µM (active); in experiment [9], 25.3 µM (active); in experiment [11] it was 20 µM (active); in experiment [14] it was 24.1 µM (active). The AC50 was 28.6 µM (active) in the experiment with CD38, CD38 (gene 952); 22.3 µM (active) in the experiment with CD40, CD40 (gene 958) [15]; 20 µM (active) in the experiment with CD69, CD69 (gene 969); 5.2 µM (active) in experiment [17].

As to `CCCCOC(=O)CC(CC(=O)OCCCC)(OC(C)=O)C(=O)OCCCC`, the outcome in [2] is “inactive”; in [3], “inactive”; with CD40, CD40 (gene 958) [4] it was “inactive”; in [5] it was “inactive”; in experiment [6], “inactive”; in experiment [7], “inactive”. Moreover, the outcome in experiment [8], in [9], in [10], in experiment [11], in experiment [12] and in experiment [13] was inactive. For the same compound, the outcome in experiment [14] was “inactive”; with CD38, CD38 (gene 952) it was “inactive”; with CD40, CD40 (gene 958) [15], “inactive”; with CD69, CD69 (gene 969), “inactive”; in [16], “inactive”; in experiment [17], “inactive”.
